The panel holds about 83,000 compounds, 20% with a hit somewhere; the sample as a whole holds those more often.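 Note: values are percent growth. 100 is the growth of untreated cells, values between 100 and 0 indicate rising inhibition; between -100 and 0 indicates cell death.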 Unmarked numbers belong to inactive results. Activity calls are given as the source filed them.

The experiment deals with TK-10 renal. Kind of experiment: NCI-60 one-dose screen, 48 h (100 = growth as untreated, 0 = no growth, -100 = all killed). The settings on record: 10 µM. As for the experimental part:
Growth inhibition of the TK-10 human tumor cell line is measured as a screen for anti-cancer activity. Cells are grown in 96 well plates and exposed to the test compound for 48 hours. Compounds are tested at a single concentration, which is 10^-5 M for most compounds. The reported endpoint is percent growth (GI% or GIPRCNT), where numbers from 0 - 100% represent growth inhibition, and numbers from -100% - 0 represent cell death. For example, a value of 40 represents 60% growth inhibition. A value of 0 means no net growth occurred over the course of the experiment. A value of -40 indicates 40% of cells at the beginning of the experiment died by the end of the experiment. A value of -100 means all cells are dead at the end of the experiment.
NCI-60 Human Tumor Cell Lines Screen was performed using the standard one-dose NCI protocol, which is described in more detail at https://dtp.cancer.gov/discovery_development/nci-60/default.htm.
Compounds with GIPRCNT values below 10 were considered active. Activity score was based on GIPRCNT using the following formula: […]
Score is 0 for GIPRCNT values of 100 or above, 50 for GIPRCNT values of 0, and 100 for GIPRCNT values of -100.
In the case of `CC(=O)Nc1ccc(-n2cnc3cc(-c4ccc(O)cc4)ccc32)cc1F`, the growth is 49.2%. Next, `COc1ccc2nc(Cl)c(-c3cc(-c4ccccc4)nc(=S)[nH]3)cc2c1`: 129%; `C=C1CCC2C3(C)COC(c4ccccc4F)OC3CCC2(C)C1C/C=C1/C(=O)OCC1O` (stereo not given): -67.1% (active); `Cc1ccc2nc(-c3ccc(-c4nnc(SCC(=O)Nc5ccc(Cl)cc5)o4)cc3)[nH]c2c1`: 38.1%. Next, `O=c1cc(-c2ccccc2)oc2cc(OCCCCNCc3ccccc3)cc(O)c12`: 78.9%.

On to `CN1C(=O)/C(=C/c2nccs2)SC1=S`, for which the growth was 162%.

With `Nc1nc(-c2ccccc2)cc(-c2cc3ccccc3nc2Cl)n1`, the growth was 111%. Next, `CN1C(=O)N(C)C2SC(N/N=C/c3ccc(F)cc3)=NC21` (stereo not given): 72.4%; `CCCCCc1ccc(S(=O)(=O)N(C(C)=O)c2cc(-c3csc(N(C)C(C)=O)n3)ccc2N2CCN(C)CC2)cc1`: 76.7%; `CCN1CCN(Cc2ccc(NC(=O)c3cccc(-n4cc(-c5ccc(NC(C)=O)nc5)nn4)c3)cc2C(F)(F)F)CC1`: 149%. To `COc1cc2c(cc1OC)CN(CCCCOc1cc(O)c3c(=O)cc(-c4ccccc4)oc3c1)CC2` belongs 117%. Next, `CC(C)c1ccc(C(=O)Nc2sc3c(c2C(N)=O)CCC(=O)C3=O)cc1`: 125%; `N#Cc1c(NC(=O)c2ccc(C(F)(F)F)cc2C(F)(F)F)sc2c1CCC(=O)C2`: -27.8% (active). As to `O=C(c1ccccc1)n1ccc(-c2cc3cc(Br)ccc3oc2=O)n1`, the growth is 34.7%. Next, `CC(=O)NS(=O)(=O)c1ccc(NC(=O)CSC2=NC(c3ccccc3)C(C(C)=O)=C(C)N2)cc1` (stereo not given): 116%; `C=CC(=O)Nc1ccc(C(=O)/C=C/c2ccc(N(C)CCF)cc2)c(O)c1`: -23.7% (active). Next, `O=C(NO)c1ccc(CNc2nc(-c3ccccc3)c3ccccc3n2)cc1`: -17.2% (active). On to `COc1ccsc1/C=N/NC(=O)c1[nH]c2ccc(Br)cc2c1-c1ccccc1`, for which the growth was 16.1%. To `Cc1ccc(/C=C/C(=O)c2ccc(NC(=O)CSc3nnc(-c4c[nH]c5ccccc45)n3-c3ccccc3)cc2)cc1` belongs 107%; to `O=c1c2ccccc2nc(COc2ccccc2)n1/N=C/c1ccc(N2CCCC2)cc1`, 99.5%; to `Cc1ccc(/C(N)=N/c2sc(-c3ccccc3)nc2-c2ccccc2)cc1`, 100%. For `Cc1ccc(C(=O)NCCCNc2nc(Nc3ccc(N4CCN(C)CC4)cc3)nc3ccsc23)cc1`, the growth was 87.2%. To `CCOc1ccc2ncc(C#Cc3cncc(C(=O)Nc4ccc(CN5CCN(C)CC5)c(C(F)(F)F)c4)c3)n2n1` belongs -66.5% (active); to `CCCSc1nc(NC2CC2)c(C#N)c(-c2ccc(OC)cc2)n1`, 106%; to `Cc1cc(C(F)(F)F)ccc1C(=O)Nc1sc2c(c1C#N)CCC(=O)C2`, -2% (active).

Turning to `O=c1cc(-c2ccccc2)oc2cc(OCCCNCc3ccccc3)cc(O)c12`, the growth was 37.3%.

With `CCC(C)S(=O)(=O)c1oc(-c2ccc(C)cc2)nc1S(=O)(=O)c1ccccc1` (stereo not given), the growth is -99.5% (active). To `OCCNc1oc(-c2ccccc2)nc1[P+](c1ccccc1)(c1ccccc1)c1ccccc1` belongs 32.4%; to `CCCn1c(=O)c2[nH]c(-c3ccc(OCc4nc5ccc(F)cc5[nH]4)cc3)nc2n(CCC)c1=O`, -3.59% (active); to `O=C(Nc1ccc(Cl)c([N+](=O)[O-])c1)Nc1ccc(Cl)c([N+](=O)[O-])c1`, 48.3%. Next, `Cn1cc(/C=N/Nc2ccnc3cc(Cl)ccc23)c2ccccc21`: -72.1% (active); `O=C1CCC(N2Cc3cc(CC(=O)Nc4ccc(N5CCCCC5)cc4)ccc3C2=O)C(=O)N1` (stereo not given): 67.5%; `Cc1ccc(CSc2nc(-c3ccc(F)cc3)c(C#N)c(=O)[nH]2)cc1`: 93.5%.

Regarding `COc1cc(/C=C/C(=O)c2ccc(NC(=O)CSc3nnc(-c4c[nH]c5ccccc45)n3-c3ccccc3)cc2)cc(OC)c1OC`, the growth is 117%. For `COc1ccc(C=CC(=O)c2ccc(-n3c(C)nc4c(cnn4-c4ccccc4)c3=O)cc2)cc1`, the growth is 86.8%.

`C[C@H]1[C@H](C)CC[C@]2(COC(=O)CCC(=O)NCC#CCN3CCNCC3)CC[C@]3(C)C(=CC[C@@H]4[C@@]5(C)CCCNC(C)(C)[C@@H]5CC[C@]43C)[C@H]12`: the growth is 70.9%.

`Cc1ccc2nc(COc3ccc(C(=O)NNC(=S)NCCc4ccccc4)cc3)[nH]c2c1`: the growth is 111%. Next, `Cc1cc(C)nc(NS(=O)(=O)c2ccc(N/C(N)=N/c3nccc(-c4cccs4)n3)cc2)n1`: 117%; `C/C(=C\CSc1ccccc1C(=O)O)CCCC(C)CCCC(C)CCCC(C)C` (stereo not given): 87.7%; `CN1C/C(=C\c2ccc(O)cc2O)c2[o+]c3cc(O)ccc3cc2C1`: 82.4%.

The values above are taken from PubChem BioAssay (NCI).
